Calls of active or inactive are those of the source.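 Rule for the calls: active = curve showing a falling signal whose half-maximal concentration is at most twice the top valid dose; inconclusive = flat curve with a moderate drop, or an unreliable fit; inactive = the rest.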
Experiment: endogenous miR-21 quantity in Huh7 cells – cell-based, RT-qPCR, dry powder, selectivity assay for miR-122 inhibitor project, dose response (AID 687038)
Conditions: Huh7 miR-21 levels, qRT-PCR, 48 h; series mostly up to 35 µM; relative miR-21 level (fold): at the top concentration

Relative miR-21 level (fold), inactive:
C[C@H]1CN([C@@H](C)CO)C(=O)c2cc(C#Cc3ccccc3F)cnc2O[C@@H]1CN(C)C(=O)C1CCCCC1 0.5 fold
O=C(CNCCC1=CCCCC1)Nc1ccccc1N1CCCCCC1 0.482 fold
CCCC#Cc1ccc2c(c1)O[C@H](CN(C)C(=O)c1ccncc1)[C@H](C)CN([C@@H](C)CO)S2(=O)=O 0.809 fold
COCC(=O)N(C)C[C@H]1Oc2cc(-c3ccc(C#N)cc3)ccc2S(=O)(=O)N([C@H](C)CO)C[C@H]1C 0.916 fold
O=C(c1ccc(CN2CCOCC2)cc1)N1CCc2ccccc21 1.02 fold
C[C@H]1CN([C@@H](C)CO)S(=O)(=O)c2ccc(C#Cc3ccncc3)cc2O[C@H]1CN(C)C(=O)C1CCOCC1 0.804 fold
CN1C(=O)c2cc(NC(=O)c3cccc(F)c3)ccc2OC[C@H]2O[C@@H](CC(=O)O)CC[C@H]21 2.53 fold
COCC(=O)N(C)C[C@H]1Oc2cc(C#Cc3cccnc3)ccc2S(=O)(=O)N([C@H](C)CO)C[C@H]1C 2.76 fold
C[C@H]1CN([C@@H](C)CO)C(=O)c2cc(C#Cc3ccccc3F)cnc2O[C@H]1CN(C)C(=O)C1CCCCC1 0.507 fold
COc1ccc(S(=O)(=O)N(C)C[C@@H]2Oc3ncc(/C=C/c4ccccc4)cc3C(=O)N([C@@H](C)CO)C[C@@H]2C)cc1 1.54 fold
Nc1ccc(Oc2ccc(Br)cc2)cc1 0.414 fold
CCCC#Cc1ccc2c(c1)O[C@H](CN(C)C(=O)COC)[C@H](C)CN([C@@H](C)CO)S2(=O)=O 0.974 fold
O=C(Nc1ccc(-c2nc3ccccc3o2)cc1)c1cc(-n2cnnc2)ccc1Cl 0.344 fold

From PubChem BioAssay AID687038 (Broad Institute, 2013)
